This passage reports outcome and AC50 results from PubChem BioAssay (EPA / NIEHS).

The source made the active and inactive calls. How the source made its calls: active means hit-call score of the fitted dose curve at least 0.9, where 1 is the maximum; inactive means score below 0.9.

This assay can be described thus: CCTE_Shafer_MEA_acute_cross_correlation_area: CCTE's Neural Acute Assay for Area of Cross Correlation, Shafer Lab (AID 2284024).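 Further: curves fitted for loss of cross-correlation area so actives lower synchrony.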 On the procedure: CCTE_Shafer_MEA_acute assay is conducted using Axion Biosystems 48 well microelectrode array (MEA) plates and Maestro recording system. Each well of the MEA plate contains a grid of 16 microelectrodes embedded in the culture surface. Electrically active cells, such as neurons, can be cultured over the electrodes, and electrical activity in these cells can be recorded extracellularly. The spontaneous firing of neurons is captured from each electrode on a microsecond timescale providing both temporally and spatially precise data. […] The CCTE_Shafer_MEA_acute assay uses primary cultures of rat cortical neurons. As these cultures mature over time, neural networks develop functional activity and form cohesive networks in which electrical activity can be highly coordinated. Baseline 40-minute recordings are made on days post-plating 13 or 15, followed by a secondary 40-minute recording after chemical exposure.CCTE_Shafer_MEA_acute_cross_correlation_area is a component of the CCTE_Shafer_MEA_acute assay. It measures the area under the well-wide pooled inter-electrode cross-correlation of action potential firing (not normalized to auto-correlations) within a window centered around 0 for the phase lag during a recording in a microelectrode array (MEA) using Axion Biosystems Maestro 768 channel amplifier with the AxIS adaptive spike detector. The recordings before and after chemical treatment are used to calculate a percent change in the cross correlation area in each well.Data from the assay component CCTE_Shafer_MEA_acute_cross_correlation_area was analyzed into 1 assay endpoint. This assay endpoint, CCTE_Shafer_MEA_acute_cross_correlation_area, was analyzed in the negative analysis fitting direction relative to DMSO as the negative control and baseline of activity. Using a type of functional reporter, gain or loss-of-signal activity can be used to understand electrical activity.
Spontaneous activity in the cortical cultures was recorded using an Axion Biosystems Maestro 768 channel amplifier and Axion Integrated Studios (AxIS) v1.8 (or later) software. The amplifier recorded from all channels simultaneously (gain = 1200 x; sampling rate = 12.5 kHz/channel): raw signals were filtered with a Butterworth band-pass filter (300-5000 Hz), which filters out slower local field potentials leaving only fast potentials, i.e., "spikes", arising from extracellular currents associated with action potentials (Pine 2006; Wheeler and Nam 2011). On-line spike detection of filtered signals was conducted with the AxIS adaptive spike detector, using a threshold of 8x the root mean squared (rms) noise on each channel. Any electrodes with rms noise levels greater than 5 uV were grounded (e.g., no data were recorded). Once grounded, an electrode was grounded for the duration of the experiment. All recordings were conducted at 37 C. Wells were deemed usable if on the day of the exposure >/= 10 electrodes were active (defined as >/= 5 spikes/min). On DIV 13 or 15, a minimum of three wells from one cortical culture preparation were treated with each compound (0.03-40 uM). Prior to recording baseline activity, each mwMEA plate was placed in the Maestro at 37 C and allowed to sit for 20 min while firing rates stabilized. Baseline activity (40 min) was recorded before the addition of each compound. An additional 40 min of spontaneous activity was recorded in the presence of each compound. Changes in network parameters relative to baseline were assessed following compound treatment.
Regarding `C1CN(CCOCCN2CCOCC2)CCO1`, the outcome was inactive. By AC50 is commonly meant the concentration giving half of the maximal activity seen. With `COc1ccc(C(=O)c2ccccc2O)c(O)c1`, the AC50 was 20.3 nM (active). Turning to `CNCCC(Oc1ccc(C(F)(F)F)cc1)c1ccccc1` (stereo unspecified), the result was inactive. `CC[N+](CC)(CC(=O)Nc1c(C)cccc1C)Cc1ccccc1` (tested in a mixture with another compound): the molecule was classed as inactive. For the molecule `CC1(C)S[C@@H]2[C@H](NC(=O)[C@H](N)c3ccccc3)C(=O)N2[C@H]1C(=O)O`, the molecule was classed as inactive.

In the case of `COc1cc(CNC(=O)CCCC/C=C/C(C)C)ccc1O`, the outcome was inactive. `O=[N+]([O-])c1cc(S(=O)(=O)Nc2ccccc2)ccc1Nc1ccccc1`: the molecule was classed as inactive. Regarding `CCC[Si](OC(C)=O)(OC(C)=O)OC(C)=O`, the AC50 is 72 nM (active). Turning to `CN(C)C(=O)C(CCN1CCC(O)(c2ccc(Cl)cc2)CC1)(c1ccccc1)c1ccccc1`, the result was inactive. On the same count and under the same terms, as for `COc1ccccc1Oc1c(NS(=O)(=O)c2ccc(C(C)(C)C)cc2)nc(-c2ncccn2)nc1OCCO`, the entry is “inactive”. Regarding `Cc1c(C(N)=O)cc([N+](=O)[O-])cc1[N+](=O)[O-]`, the call was inactive. As to `NC(N)=Nc1nc(CSCCC(N)=NS(N)(=O)=O)cs1`, the molecule was called inactive. For the molecule `CC(C)C1OCCN1CCOC(=O)NCCCCCCNC(=O)OCCN1CCOC1C(C)C` (stereo unspecified), the molecule was classed as inactive. For `CN(C)Cc1cc(C(C)(C)C)c(O)c(C(C)(C)C)c1`, the molecule was classed as inactive.

For `CN(C)CCC(c1ccc(Cl)cc1)c1ccccn1` (stereo unspecified), the call was inactive. Same read-out and setting: as for `CC1(C)S[C@@H]2[C@H](NC(=O)[C@H](N)c3ccc(O)cc3)C(=O)N2[C@H]1C(=O)O`, the entry is “inactive”.
